Compounds with a hit are over-represented: about 21% of the library has one in this group of screens.
DRD3 antagonist – qHTS of D3 Dopamine Receptor Antagonist: qHTS; D3R cells, DiscoveRx beta-arrestin luminescence, antagonist mode; stronger effect = lower value; max response, negative = inhibition, %; hit rate 2.5% among 360,000; AID 652054, 2013; in the data active means max response below about -50%; inconclusive means no clear call, values can overlap the other calls; further: on the % scale 0 is the no-effect control and ±100 the full control effect
Target sequence (P35462 whole entry, looked up): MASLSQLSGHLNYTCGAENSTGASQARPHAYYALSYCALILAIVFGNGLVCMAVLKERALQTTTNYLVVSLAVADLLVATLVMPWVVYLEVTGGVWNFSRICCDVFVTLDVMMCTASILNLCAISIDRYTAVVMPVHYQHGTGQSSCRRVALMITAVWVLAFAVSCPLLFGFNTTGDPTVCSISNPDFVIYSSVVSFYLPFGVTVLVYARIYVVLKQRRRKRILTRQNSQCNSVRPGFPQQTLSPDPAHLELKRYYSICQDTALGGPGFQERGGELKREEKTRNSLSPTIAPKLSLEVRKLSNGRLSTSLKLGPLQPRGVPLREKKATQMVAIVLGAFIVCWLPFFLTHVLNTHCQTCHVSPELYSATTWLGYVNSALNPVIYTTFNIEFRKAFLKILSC
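Cells expressing the human receptor were seeded at 1500 cells/well, incubated overnight at 37 degrees C in 5% CO2, then exposed to library compounds with dopamine controls for 90 minutes at 37 degrees C before luminescent detection.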
DT40 TDP1 no CPT – qHTS for Inhibitors of human tyrosyl-DNA phosphodiesterase 1 (TDP1): qHTS in cells in absence of CPT; DT40 Tdp1-/- hTDP1 cells, no CPT, ATP luminescence, 48 h; Potency, µM (series often up to 46.2 µM), without a hit: at the top dose activity change, negative = growth inhibition, hits mostly inhibitors; hit rate 15% among 420,000; AID 686978, 2013; further: potency means the concentration at half of the fitted maximal effect; on the % scale 0 is the no-effect control and ±100 the full control effect; nearly all actives have a fitted effect of over 55% in size
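Chicken DT40 Tdp1-/- cells complemented with human TDP1, screened without camptothecin (DMSO vehicle only), 400 cells/well. Compounds pin-transferred, cells incubated at 37 °C for at least 48 hr. Growth read as ATP-dependent luminescence (CellTiter-Glo, 30 min at RT).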
IL-1B inflam inh – qHTS for Inhibitors of Inflammasome Signaling: IL-1-beta AlphaLISA Primary Screen. AID 743279, 2014. hit rate 4.7% among 360,000. THP-1 LPS/ATP IL-1B secretion, AlphaLISA, 16 h; stronger effect = lower value. activity change, % at 57.5 µM; in the data active means activity change below about -50%; inconclusive means mostly about -30% to -49%; further: on the % scale 0 is the no-effect control and ±100 the full control effect
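Secreted IL-1B measured by AlphaLISA bead assay after 16 h compound exposure of THP-1 cells; compounds (final up to 57.5 uM) added 1 h before LPS (250 ng/mL) and ATP (1.25 mM) stimulation; lower signal means less secretion.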
DT40 TDP1 CPT – qHTS for Inhibitors of human tyrosyl-DNA phosphodiesterase 1 (TDP1): qHTS in cells in presence of CPT | chicken DT40 Tdp1-/-;hTDP1 cells + 20 nM CPT, ATP luminescence, 48 h | Potency, µM (doses to about 46.2 µM), for the others: at the top dose activity change, negative = growth inhibition, most hits filed as inhibitors | hit rate 12% among 420,000 | AID 686979, 2013; further: potency means the concentration at half of the fitted maximal effect; on the % scale 0 is the no-effect control and ±100 the full control effect; nearly all actives have a fitted effect of over 55% in size
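Chicken DT40 Tdp1-/- cells complemented with human TDP1, 400 cells/well, exposed to compounds plus 20 nM camptothecin for at least 48 h at 37 C; viability read as ATP content by CellTiter-Glo luminescence.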
D3 ag – qHTS of D3 Dopamine Receptor Agonist: qHTS; D(3) dopamine receptor (Homo sapiens), P35462; D3R DiscoveRx beta-arrestin cells, luminescence, 90 min; hit rate 0.58% among 410,000; max activation, %; in the data active means max activation above about 30%; further: 0% is about no effect
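Cells at 1500/well, incubated overnight, then treated with pinned compounds (dopamine as control) for 90 min at 37 degrees C. DiscoveRx reagent added for 30 - 60 minutes at room temperature; luminescence read.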
ClpP mod – qHTS Assay for Activators of ClpP; ATP-dependent Clp protease proteolytic subunit (Bacillus subtilis (strain 168)), P80244; purified B. subtilis ClpP, FRET peptide cleavage, 20 min; Potency, µM (series often up to 57.5 µM), without a hit: top-dose activity change, negative = active; hit rate 1.9% among 340,000; AID 651965, 2013; active means well fitted falling curve with a large enough effect; inconclusive means small, poorly fitted or top-dose-only effect; inactive means no such curve, though single readings can be large or run the other way; further: potency means the concentration at half of the fitted maximal effect; the source files actives as falling curves though it sought activators and does not explain the sign; nearly all actives have a fitted effect of over 65% in size
Target sequence (P80244 whole entry, looked up): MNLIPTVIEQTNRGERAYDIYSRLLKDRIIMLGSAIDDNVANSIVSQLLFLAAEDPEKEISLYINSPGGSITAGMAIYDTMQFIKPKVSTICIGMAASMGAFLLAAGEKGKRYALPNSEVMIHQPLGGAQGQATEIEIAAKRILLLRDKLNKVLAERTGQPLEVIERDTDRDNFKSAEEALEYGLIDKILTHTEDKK
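Buffer: 100 mM Tris/HCl pH8, 100 mM KCl, 0.05% low protease BSA, 2.5% glycerol, 0.01% Tween-20. ClpP 10 microg/mL final; 20 min RT; delta FRET normalized to ADEP and DMSO controls.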
* hit, by the source's call; ? = inconclusive; . = no result given; ! = not active in a repeat. Unless noted, the call rests on the fitted dose curve; in most records, active means well fitted inhibition curve with a large enough effect; inconclusive means small, poorly fitted or top-dose-only effect; inactive means flat fitted curve, though single readings scatter.

SMILES | DRD3 antagonist | DT40 TDP1 no CPT | IL-1B inflam inh | DT40 TDP1 CPT | D3 ag | ClpP mod
O=C(Nc1ccccc1)C1=C[C@@H](c2ccc(C(F)(F)F)cc2)C[C@@H](OCCCCO)O1 | -16 | ? | ? | ? | 0 | 1%
Fc1ccc(CN2CCN(c3ncnc4scc(-c5ccccc5)c34)CC2)cc1 | 26 | ? | ? | ? | -12 | 1%
CCOC(=O)c1sc(NC(=O)CNCc2ccccn2)c(C(=O)OCC)c1C | -10 | 26µM* | 10 | ? | 2 | .
Cc1ccccc1C1N=C2Oc3ccccc3C=C2C(=O)N1 (stereo unspecified) | 27 | 5.8µM* | -5 | 6.5µM* | -1 | 5%
CCCCCCCC[n+]1cccc(C(=O)N(CC)CC)c1 | -11 | ? | -6 | -26% | 0 | 1%
O=C(CCN1CCN(C(c2ccccc2)c2ccccc2)CC1)N/N=C/c1ccc(O)cc1O | ? | 5.2µM* | 82 | 6.5µM* | -10 | -4%
CCc1ccc(-c2cc(C)no2)cc1S(=O)(=O)Nc1cc(C)on1 | -75* | 18% | 45 | 0% | -24 | -2%
Cc1cc(C(=O)OC(C)C(=O)N2CCc3ccccc32)ccc1[N+](=O)[O-] (stereo unspecified) | 8 | ? | 10 | ? | -11 | 1%
CCCCCn1c(=O)[nH]c2cc(C(=O)N3CCN(c4ccc(OC)cc4)CC3)ccc2c1=O | . | 18µM* | . | 9.2µM* | -5 | 0%
O=C(C1COc2ccccc2O1)N1CCN(c2nc3c(F)cc(F)cc3s2)CC1 (stereo unspecified) | 23 | 15µM* | -23 | 21µM* | 8 | 2%
CC/C(=C/c1ccccc1OC)c1cc(-c2ccccc2)cc2oc3ccccc3c12 | . | ? | . | ? | . | 4%
CCN(c1ccccc1)c1cc(C)nc2ncnn12 | 10 | 2% | 21 | 3% | 1 | 1%
COc1cccc(-n2c(C)nc3c(cnn3-c3ccc(Cl)cc3)c2=O)c1 | 8 | 7.3µM* | -20 | 8.2µM* | 4 | 1%
CC1CCCCN1C(=O)Nc1ccccc1Cl (stereo unspecified) | 9 | -15% | -6 | -9% | -1 | 0%
CCOc1ccc(NC(=O)c2cc3c(s2)-c2ccccc2OC3)cc1 | . | ? | . | ? | -19 | 0%
CCOc1ccc(CNc2ncc(-c3ccccc3)n2C)cc1 | -23 | ? | -12 | -20% | -21 | -3%
O=C(Nc1ccncc1)Nc1ccc(Br)cc1Cl | 12 | ? | -94* | 21µM* | 4 | -1%
O=C(COc1ccc(Br)cc1Cl)NC(=O)NCc1ccccc1 | -4 | -5% | -9 | -28% | -7 | 4%
O=[N+]([O-])c1ccc(Cc2ccc([N+](=O)[O-])cc2)cc1 | -8 | -15% | 39 | -17% | -4 | .
CN(C)c1ccc(N=Cc2ccncc2)cc1 | . | 5.6µM* | . | 6.3µM* | . | 1%
CCCc1ccc(OCc2ccc(C(=O)N/N=C/c3cccnc3)o2)cc1 | -5 | -20% | 26 | -22% | 2 | 15%
CC(=O)N1N=C(c2ccccc2)CC1c1cn(Cc2ccccc2)c2ccccc12 (stereo unspecified) | 4 | ? | -4 | 18µM* | -2 | -17%
O=C(O)CSc1c2c(nc3cc(C(=O)Nc4ccc(F)c(Cl)c4)ccc13)CCCC2 | 22 | -9% | 1 | -2% | -1 | 0%
Cc1ccccc1NS(=O)(=O)c1ccc(NS(=O)(=O)c2cccs2)cc1 | ? | 26% | 16 | 6% | -3 | .
COc1ccc(-c2cc(=O)oc(-c3cccc(C)c3)n2)cc1 | -7 | 18µM* | 0 | ? | -12 | 1%
SMILES | DRD3 antagonist | DT40 TDP1 no CPT | IL-1B inflam inh | DT40 TDP1 CPT | D3 ag | ClpP mod
COC(=O)c1ccc(CSc2c(C(C)C)cnc3c2c(=O)n(C)c(=O)n3C)cc1 | . | 23µM* | . | ? | 7 | -2%
CCc1cc2cc3c(cc2nc1SCC(=O)N1CCN(C(=O)c2ccco2)CC1)OCO3 | 5 | ? | ? | ? | -6 | -26%
COC(=O)[C@H]1[C@H]2C[C@@H]3c4[nH]c5cc(OC)ccc5c4CCN3C[C@H]2C[C@@H](OC(=O)c2cc(OC)c(OC)c(OC)c2)[C@@H]1OC | 23 | ? | -29 | 16µM*! | -1 | -13%
CC(=O)c1c(C)oc2c(Cl)cc(NS(=O)(=O)c3ccc(Cl)cc3)cc12 | . | . | . | . | -5 | 1%
N#Cc1nc(COc2ccccc2F)oc1NCCc1ccccc1 | -21 | -19% | -77* | -5% | -4 | 1%
O=C(COc1coc(CN2CCN(c3ccccc3)CC2)cc1=O)Nc1ccc(F)cc1 | -16 | -27% | -7 | -39% | -5 | -3%
Cc1c2cnn(CC(=O)NCc3ccc(F)cc3)c(=O)c2c(C)n1Cc1ccccc1F | . | 16µM* | . | ? | -1 | -2%
Cc1c(/C=C/C(=O)c2ccc(Cl)s2)cnn1C | 12 | ? | -9 | -27% | 0 | -7%
CCOC(=O)c1c(-c2ccc(OC)cc2)csc1NC(=O)CCN1C(=O)c2ccccc2C1=O | 47 | ? | -18 | 16µM* | 20 | -4%
CN(C(=O)CCl)C1CCCc2ccccc21 (stereo unspecified) | -25 | 2.9µM* | -107* | 2.6µM* | -10 | -2%
Cc1cccc(C)c1-n1ncc(C(=O)NCc2ccc3c(c2)OCO3)c1C1CCN(C(=O)OC(C)(C)C)CC1 | . | 15µM* | . | ? | -10 | 1%
O=C(NCc1cccnc1)c1ccc2c(c1)C(=O)N(Cc1ccccc1)C2=O | -14 | -11% | -13 | -2% | -7 | -3%
CCOC(=O)c1ccc(NC(=S)N(CCCN2CCN(CC)CC2)Cc2cccs2)cc1 | 0 | 18µM* | -1 | ? | -18 | .
COc1ccc(CCN2CC(C(=O)OCC(=O)Nc3c(C)nn(-c4ccccc4)c3C)CC2=O)cc1OC (stereo unspecified) | 6 | -8% | 12 | -28% | 0 | .
Cc1ccccc1-n1c(=O)[nH]c(=O)c2c(N)c(C(=O)c3ccc(Cl)cc3)sc21 | -29 | ? | 27 | ? | 1 | 13%
Cn1nnnc1SCCCNCc1ccccc1OCc1ccc(F)cc1 | . | ? | . | ? | -27 | 0%

Bioassay records as filed in PubChem BioAssay.
